# In PubChem BioAssay (NCI):
# Values joined by “and” are separate entries in the source; they are usually repeats but may differ in a detail not shown here. Equal entries are not always repeated. The panel holds about 83,000 compounds, 20% with a hit somewhere; the sample as a whole holds those more often.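 96-well plates, one dose, 48 hours. Percent growth reported; active if below 10.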 Active and inactive are the calls of the source.
# Columns and labels:
# Test in all cases: NCI-60 one-dose screen, 48 h (100 = growth as untreated, 0 = no growth, -100 = all killed)
# SR leukemia = details: 10 µM unless noted
# RPMI-8226 leukemia = tested on: RPMI-8226 leukemia
# OVCAR-8 ovarian = tested on: OVCAR-8 ovarian
# OVCAR-5 ovarian = tested on: OVCAR-5 ovarian
# OVCAR-4 ovarian = tested on: OVCAR-4 ovarian
# SK-OV-3 ovarian = tested on: SK-OV-3 ovarian
# IGROV1 ovarian = tested on: IGROV1 ovarian
# OVCAR-3 ovarian = details: 10 µM unless noted
# HS 578T breast = details: 10 µM unless noted
# NCI/ADR-RES ovarian = tested on: NCI/ADR-RES ovarian
# T-47D breast = tested on: T-47D breast
# BT-549 breast = tested on: BT-549 breast
# MDA-MB-435 melanoma = details: 10 µM unless noted
# SW-620 colon = tested on: SW-620 colon
# MCF7 breast = tested on: MCF7 breast
# HCT-116 colon = details: 10 µM unless noted
# HCC-2998 colon = tested on: HCC-2998 colon
# KM12 colon = tested on: KM12 colon
structure (smiles),measurement,setting,value
C[n+]1c(/C=C/c2ccc([N+](=O)[O-])cc2)ccc2ccccc21,growth,SR leukemia,82.7% (inactive)
same,growth,RPMI-8226 leukemia; 10 µM unless noted,102% (inactive)
same,growth,OVCAR-8 ovarian; 10 µM unless noted,91.3% (inactive)
same,growth,OVCAR-5 ovarian; 10 µM unless noted,112% (inactive)
same,growth,OVCAR-4 ovarian; 10 µM unless noted,105% (inactive)
same,growth,SK-OV-3 ovarian; 10 µM unless noted,109% (inactive)
same,growth,IGROV1 ovarian; 10 µM unless noted,104% (inactive)
same,growth,OVCAR-3 ovarian,99.5% (inactive)
same,growth,HS 578T breast,99.7% (inactive)
same,growth,NCI/ADR-RES ovarian; 10 µM unless noted,102% (inactive)
same,growth,T-47D breast; 10 µM unless noted,103% (inactive)
same,growth,BT-549 breast; 10 µM unless noted,107% (inactive)
same,growth,MDA-MB-435 melanoma,108% (inactive)
same,growth,SW-620 colon; 10 µM unless noted,97.6% (inactive)
same,growth,MCF7 breast; 10 µM,96.1% (inactive)
same,growth,HCT-116 colon,102% (inactive)
same,growth,HCC-2998 colon; 10 µM unless noted,100% (inactive)
CCCCCCCCCCCCCCNCc1ccccc1,growth,SR leukemia,11.8% (inactive)
same,growth,RPMI-8226 leukemia; 10 µM unless noted,34.5% (inactive)
same,growth,OVCAR-8 ovarian; 10 µM unless noted,87% (inactive)
same,growth,OVCAR-5 ovarian; 10 µM unless noted,105% (inactive)
same,growth,OVCAR-4 ovarian; 10 µM unless noted,80.3% (inactive)
same,growth,SK-OV-3 ovarian; 10 µM unless noted,97.8% (inactive)
same,growth,IGROV1 ovarian; 10 µM unless noted,97.7% (inactive)
same,growth,OVCAR-3 ovarian,91.4% (inactive)
same,growth,HS 578T breast,95% (inactive)
same,growth,NCI/ADR-RES ovarian; 10 µM unless noted,79.6% (inactive)
same,growth,T-47D breast; 10 µM unless noted,72.9% (inactive)
same,growth,BT-549 breast; 10 µM unless noted,96.6% (inactive)
same,growth,MDA-MB-435 melanoma,72.2% (inactive)
same,growth,SW-620 colon; 10 µM unless noted,42.5% (inactive)
same,growth,MCF7 breast; 10 µM,51.2% (inactive)
same,growth,HCT-116 colon,86.8% (inactive)
same,growth,HCC-2998 colon; 10 µM unless noted,16.1% (inactive)
same,growth,KM12 colon; 10 µM unless noted,62.5% (inactive)
O=C(Nc1cccc(Br)c1)Oc1ccc(Cl)c2cccnc12,growth,SR leukemia,7.23% [100 µM] (active)
same,growth,RPMI-8226 leukemia; 10 µM unless noted,3.35% [100 µM] (active)
same,growth,OVCAR-8 ovarian; 10 µM unless noted,16% [100 µM] (inactive)
same,growth,OVCAR-5 ovarian; 10 µM unless noted,33.7% [100 µM] (inactive)
same,growth,OVCAR-4 ovarian; 10 µM unless noted,3.81% [100 µM] (active)
same,growth,SK-OV-3 ovarian; 10 µM unless noted,95.6% [100 µM] (inactive)
same,growth,IGROV1 ovarian; 10 µM unless noted,13.6% [100 µM] (inactive)
same,growth,OVCAR-3 ovarian,-48.7% [100 µM] (active)
same,growth,HS 578T breast,50.9% [100 µM] (inactive)
same,growth,NCI/ADR-RES ovarian; 10 µM unless noted,6.36% [100 µM] (active)
same,growth,T-47D breast; 10 µM unless noted,12.1% [100 µM] (inactive)
same,growth,BT-549 breast; 10 µM unless noted,4.77% [100 µM] (active)
same,growth,MDA-MB-435 melanoma,30.2% [100 µM] (inactive)
same,growth,SW-620 colon; 10 µM unless noted,26.1% [100 µM] (inactive)
same,growth,MCF7 breast; 100 µM,-30.3% (active)
same,growth,HCT-116 colon,2.06% [100 µM] (active)
same,growth,HCC-2998 colon; 10 µM unless noted,44.9% [100 µM] (inactive)
same,growth,KM12 colon; 10 µM unless noted,30.5% [100 µM] (inactive)
O=C(Nc1cccc(Br)c1)Oc1cccc2cccnc12,growth,SR leukemia,10.5% [100 µM] (inactive)
same,growth,RPMI-8226 leukemia; 10 µM,99.2% (inactive)
same,growth,RPMI-8226 leukemia; 100 µM,1.75% (active)
same,growth,OVCAR-8 ovarian; 10 µM,102% (inactive)
same,growth,OVCAR-8 ovarian; 100 µM,11% (inactive)
same,growth,OVCAR-5 ovarian; 10 µM,108% (inactive)
same,growth,OVCAR-5 ovarian; 100 µM,9.37% (active)
same,growth,OVCAR-4 ovarian; 10 µM,80.7% (inactive)
same,growth,OVCAR-4 ovarian; 100 µM,-4.65% (active)
same,growth,SK-OV-3 ovarian; 10 µM,110% (inactive)
same,growth,SK-OV-3 ovarian; 100 µM,102% (inactive)
same,growth,IGROV1 ovarian; 10 µM,106% (inactive)
same,growth,IGROV1 ovarian; 100 µM,6.09% (active)
same,growth,NCI/ADR-RES ovarian; 10 µM,103% (inactive)
same,growth,NCI/ADR-RES ovarian; 100 µM,4.89% (active)
same,growth,T-47D breast; 10 µM,92% (inactive)
same,growth,T-47D breast; 100 µM,2.98% (active)
same,growth,BT-549 breast; 10 µM,90.5% (inactive)
same,growth,BT-549 breast; 100 µM,12.7% (inactive)
same,growth,SW-620 colon; 10 µM,106% (inactive)
same,growth,SW-620 colon; 100 µM,25% (inactive)
same,growth,MCF7 breast; 10 µM,92.9% (inactive)
same,growth,MCF7 breast; 100 µM,-37.7% (active)
same,growth,HCC-2998 colon; 10 µM,98.2% (inactive)
same,growth,HCC-2998 colon; 100 µM,59.9% (inactive)
same,growth,KM12 colon; 10 µM,110% (inactive)
same,growth,KM12 colon; 100 µM,40.1% (inactive)
CCN(CC)CC(C)(C)C(=O)/C=C/c1ccc(Cl)c(Cl)c1,growth,SR leukemia,10.3% (inactive)
same,growth,RPMI-8226 leukemia; 10 µM unless noted,2.2% (active)
same,growth,OVCAR-8 ovarian; 10 µM unless noted,-21.6% (active)
same,growth,OVCAR-5 ovarian; 10 µM unless noted,-43.1% (active)
same,growth,OVCAR-4 ovarian; 10 µM unless noted,30.3% (inactive)
same,growth,SK-OV-3 ovarian; 10 µM unless noted,42.7% (inactive)
same,growth,IGROV1 ovarian; 10 µM unless noted,-7.68% (active)
same,growth,OVCAR-3 ovarian,-66.3% (active)
same,growth,HS 578T breast,10.2% (inactive)
same,growth,NCI/ADR-RES ovarian; 10 µM unless noted,-12.6% (active)
same,growth,T-47D breast; 10 µM unless noted,-11.3% (active)
same,growth,BT-549 breast; 10 µM unless noted,16.4% (inactive)
same,growth,MDA-MB-435 melanoma,1.76% (active)
same,growth,SW-620 colon; 10 µM unless noted,-39.5% (active)
same,growth,MCF7 breast; 10 µM,-13.8% (active)
same,growth,HCT-116 colon,-60.6% (active)
same,growth,HCC-2998 colon; 10 µM unless noted,-65.2% (active)
same,growth,KM12 colon; 10 µM unless noted,-4.49% (active)
COc1ccccc1OC(=O)Oc1ccccc1OC,growth,SR leukemia,103% (inactive) and 101% (inactive)
same,growth,RPMI-8226 leukemia; 10 µM unless noted,105% (inactive) and 72.9% (inactive)
same,growth,OVCAR-8 ovarian; 10 µM unless noted,103% (inactive) and 112% (inactive)
same,growth,OVCAR-5 ovarian; 10 µM unless noted,117% (inactive) and 97.6% (inactive)
same,growth,OVCAR-4 ovarian; 10 µM unless noted,114% (inactive) and 99% (inactive)
same,growth,SK-OV-3 ovarian; 10 µM unless noted,112% (inactive)
same,growth,IGROV1 ovarian; 10 µM unless noted,105% (inactive) and 97.2% (inactive)
same,growth,OVCAR-3 ovarian,119% (inactive) and 96.3% (inactive)
same,growth,HS 578T breast,92.4% (inactive) and 102% (inactive)
same,growth,NCI/ADR-RES ovarian; 10 µM unless noted,114% (inactive) and 95.8% (inactive)
same,growth,T-47D breast; 10 µM unless noted,123% (inactive) and 100% (inactive)
same,growth,BT-549 breast; 10 µM unless noted,97% (inactive)
same,growth,MDA-MB-435 melanoma,112% (inactive) and 96% (inactive)
same,growth,SW-620 colon; 10 µM unless noted,94.6% (inactive) and 92.8% (inactive)
same,growth,MCF7 breast; 10 µM,96.1% (inactive) and 88.8% (inactive)
same,growth,HCT-116 colon,99.9% (inactive) and 101% (inactive)
same,growth,HCC-2998 colon; 10 µM unless noted,102% (inactive) and 94.6% (inactive)
